This is a sample that favours compounds with a hit; in the whole collection about 6.8% have one here.
T cruzi growth-1: T. cruzi intracellular proliferation inhibitors, primary screen, cell-based, beta-gal Tulahuen parasites, NIH3T3 host, luminescence; T. cruzi beta-gal in NIH3T3, GalScreen luminescence, 90 h; inhibition, % at 8.34 µM; 77,000 compounds, 5.9% hits; AID 624255, 2012;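 active means mean inhibition above about 93%, with at least 55% of replicates each passing it, limit read from the data, passing the limit was not always enough; inconclusive means only one of those two conditions holds; inactive means neither condition holds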
Pf Dd2 inh: P. falciparum Dd2 growth inhibitors, primary screen, SYBR Green fluorescence, single dose replicates | 72 h; active compounds read low | activity change, % at 10 µM | 94,000 compounds, 2.3% hits | AID 1159554, 2015; in the data active means activity change below about -80%; inconclusive means no clear call, values can overlap the other calls
C diff HTS: C. difficile growth inhibitors, primary screen, HTS; 86,000 compounds, 0.25% hits; growth activity, negative = inhibition, % at 16 µg/mL (by protocol); Clostridium difficile clinical isolate growth, OD600, 24 h; active compounds read low;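 active means mean growth activity at or below -80% and every replicate also at or below -80%; inconclusive means mean at or below -80% but some replicate above -80%; inactive means mean growth activity above -80%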;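 further: 0% = DMSO wells and -100% = levofloxacin 16 µg/mL wells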
T cruzi growth-2: T. cruzi intracellular proliferation inhibitors, confirmation, cell-based, NIH3T3 host, beta-gal parasite, luminescence, cherry-pick; T. cruzi beta-gal in NIH3T3, GalScreen luminescence, 90 h; inhibition, % at 8.35 µM; shares compounds with T cruzi growth-1; 5,600 compounds, 72% hits;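 active means mean replicate inhibition above about 95% and at least 55% of replicates individually reaching it, limit read from the data; inconclusive means only one of the two criteria is met; inactive means neither criterion is met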
T cruzi growth-3: inhibitors of intracellular T. cruzi replication, confirmation, NIH3T3 host cells, beta-gal parasites, cherry-pick, set 2. inhibition, % at 2.09 µM. T. cruzi beta-gal in NIH3T3, GalScreen luminescence, 90 h. shares compounds with T cruzi growth-1. 5,600 compounds, 21% hits. AID 651740, 2012;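 active means mean inhibition above about 95%, with at least 55% of replicates also reaching it, limit read from the data; inconclusive means meets just one of the two conditions; inactive means meets neither condition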;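 further: plate controls were neutral control median for no effect and positive control median for full effect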
NIH3T3 tox: cytotoxicity in mouse NIH/3T3 fibroblasts, confirmation, cytotoxicity control for T. cruzi proliferation inhibitor project, cell-based, cherry-pick, single point. shares compounds with T cruzi growth-1. NIH/3T3 viability, CellTiter-Glo ATP luminescence, 90 h. cytotoxicity (signal decrease), % at 8.35 µM. 5,600 compounds, 14% hits. AID 651742, 2012;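 active means mean signal decrease across replicates above about 35% based on untreated-well scatter, with enough replicates individually passing, limit read from the data; inconclusive means no rule stated though some were filed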;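 further: 0% = median of neutral control wells and 100% = median of positive control wells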
3T3 cytotox 2: NIH/3T3 fibroblast cytotoxicity, confirmation, cytotoxicity control, cell-based, cherry-pick, single point, set 2; NIH/3T3 viability, CellTiter-Glo ATP luminescence, 90 h; 5,600 compounds, 56% hits; shares compounds with T cruzi growth-1; inhibition, % at 24.9 µM; AID 651744, 2012;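 active means mean loss of cell viability signal at or above a set limit, and enough replicates individually reaching it; inconclusive means meets only the mean limit or only the replicate share; inactive means meets neither condition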;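 further: 0% = median of neutral control wells and 100% = median of positive control wells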
* = called active by the depositor; u = inconclusive; x = no result given.

SMILES	T cruzi growth-1	Pf Dd2 inh	C diff HTS	T cruzi growth-2	T cruzi growth-3	NIH3T3 tox	3T3 cytotox 2
C[C@H]1CN([C@@H](C)CO)S(=O)(=O)c2ccc(/C=C/c3ccccc3)cc2O[C@H]1CN(C)C(=O)Nc1cccc(F)c1	123.0*	-33.0	19.6	106.1*	102.6*	38.8*	38.2*
CCC(=O)N(C)C[C@H]1Oc2cc(C#CCC3CCCC3)ccc2S(=O)(=O)N([C@@H](C)CO)C[C@H]1C	119.3*	-46.4	6.4	98.3*	89.0	27.3	104.9*
C[C@@H]1CN([C@H](C)CO)S(=O)(=O)c2ccc(-c3ccc(F)cc3)cc2O[C@H]1CN(C)C(=O)Nc1ccc(F)cc1	114.2*	-45.2	x	105.6*	46.8	38.5*	73.9*
COc1ccc(-c2ccc3c(c2)[C@@H]2[C@@H](CCN2C(=O)C2CCCCC2)[C@@H](CO)N3C)cc1	99.0*	-61.7	-12.1	92.0	108.4*	6.2	106.1*
O=C(c1cccc(F)c1)N1CCCCN2[C@H](CO)[C@H](c3ccc(-c4cncnc4)cc3)[C@H]2C1	u	13.6	5.7	71.5	47.1	16.5	14.6
C[C@H]1CN([C@@H](C)CO)C(=O)Cc2cc(NC(=O)C3CC3)ccc2O[C@@H]1CN(C)Cc1ccncc1	-35.2	19.1	-0.2	x	x	x	x
O=C(C[C@H]1C[C@@H]2c3cc(NC(=O)c4cccnc4)ccc3O[C@@H]2[C@@H](CO)O1)NCCc1ccccc1	128.7*	-30.5	0.4	0.4	-1.8	-29.6	-10.5
CO[C@@H]1CN(C)C(=O)c2cc(NS(=O)(=O)c3cccc(F)c3)ccc2OC[C@H](C)N(Cc2cc(F)ccc2F)C[C@@H]1C	82.3	-48.7	2.9	x	x	x	x
COc1ccccc1CNC(=O)C[C@H]1CC[C@@H]2[C@H](COC[C@@H](O)CN2Cc2ccccc2)O1	x	-1.8	5.2	x	x	x	x
Cc1ccc(-c2cnc3c(c2)C(=O)N([C@@H](C)CO)C[C@@H](C)[C@H](CN(C)C(=O)c2cccc(F)c2)O3)cc1	x	6.7	0.2	x	x	x	x
C[C@H](CO)N1C[C@H](C)[C@@H](CN(C)S(=O)(=O)c2cccs2)Oc2ncc(C#CCC3CCCC3)cc2C1=O	x	-31.3	-0.2	x	x	x	x
C[C@H]1CN([C@@H](C)CO)C(=O)c2cc(NS(=O)(=O)c3ccccc3)ccc2O[C@H]1CN(C)S(=O)(=O)c1ccc(F)cc1	44.4	-27.1	x	x	x	x	x
CO[C@H]1CN(C)C(=O)c2cc(NC(=O)CC(F)(F)F)ccc2OC[C@@H](C)N(C(=O)c2ccccc2F)C[C@H]1C	x	42.3	-4.5	x	x	x	x
CCS(=O)(=O)N1CCCCN2[C@H](CO)[C@H](c3ccc(-c4ccccc4F)cc3)[C@H]2C1	99.5*	-33.3	-12.0	95.6*	55.1	9.3	60.6*
COC(=O)[C@H]1[C@H](CO)[C@H]2Cn3c(ccc(-c4cccc(OC)c4)c3=O)[C@H]2N1CC1CC1	74.7	0.0	12.5	x	x	x	x
C[C@@H]1CN([C@H](C)CO)C(=O)c2cccc(NC(=O)c3nc4ccccc4s3)c2O[C@@H]1CN(C)C(=O)NC1CCCCC1	3.8	-60.1	x	x	x	x	x
COc1ccc(NC(=O)N(C)C[C@@H]2Oc3ncc(-c4ccc(OC)cc4)cc3C(=O)N([C@H](C)CO)C[C@@H]2C)cc1	50.2	-3.5	x	x	x	x	x
COc1cc(CN2[C@@H]3CNC[C@H]2C3c2ccc(-c3cccnc3)cc2)cc(OC)c1 (stereo partly specified)	x	0.1	-3.5	x	x	x	x
O=C(c1ccccn1)N1C[C@H]2[C@@H](c3ccccc31)[C@H](CO)N2C(=O)C1CC1	-5.5	16.7	-0.6	x	x	x	x
O=C(C1CCC1)N1CCCCN2[C@H](CO)[C@H](c3ccc(C#CC4CCCC4)cc3)[C@H]2C1	101.1*	-52.4	47.6	103.6*	94.9	22.2	103.3*
C[C@@H](NC(=O)C[C@@H]1CC[C@H](NC(=O)Nc2ccc3c(c2)OCO3)[C@H](CO)O1)c1ccccc1	31.9	20.5	x	x	x	x	x
C[C@@H]1CN([C@@H](C)CO)C(=O)c2cc(/C=C/c3ccccc3)cnc2O[C@H]1CN(C)C(=O)C1CC1	75.8	-42.5	x	x	x	x	x
CC(C)C#Cc1ccc([C@@H]2[C@H](CO)N3C(=O)CN(C(=O)c4ccc5c(c4)OCO5)C[C@@H]23)cc1	x	-6.1	1.9	x	x	x	x
C[C@H](CO)N1C[C@H](C)[C@H](CN(C)Cc2ccccc2)Oc2ncc(C#CC3(O)CCCC3)cc2C1=O	101.7*	-4.4	-0.9	45.8	41.9	9.5	18.6
Cc1cccc(-c2ccc([C@@H]3[C@H](CO)N4CCCCN(S(=O)(=O)c5ccccc5C)C[C@@H]34)cc2)c1	64.2	-76.6	-2.6	x	x	x	x
SMILES	T cruzi growth-1	Pf Dd2 inh	C diff HTS	T cruzi growth-2	T cruzi growth-3	NIH3T3 tox	3T3 cytotox 2
COc1cccc(-c2ccc([C@H]3[C@@H](CO)N(C(=O)c4ccccn4)[C@H]3C#N)cc2)c1	u	-50.9	4.9	98.4*	116.9*	-3.5	99.1*
COc1cccc(NC(=O)N(C)C[C@H]2Oc3cc(C#CC4(O)CCCC4)ccc3S(=O)(=O)N([C@H](C)CO)C[C@@H]2C)c1	x	-12.7	1.0	x	x	x	x
O=C(C[C@@H]1CC[C@H]2[C@@H](COC[C@@H](O)CN2S(=O)(=O)c2cccc(F)c2)O1)Nc1ccccc1	x	18.2	-4.4	x	x	x	x
C[C@H](CO)N1C[C@H](C)[C@H](CN(C)Cc2ccc(C(F)(F)F)cc2)OCCCC[C@H](C)Oc2ccc(NS(C)(=O)=O)cc2C1=O	-58.9	-10.2	11.2	x	x	x	x
C[C@@H]1CCCCO[C@@H](CN(C)S(=O)(=O)c2cccs2)[C@H](C)CN([C@H](C)CO)C(=O)c2cc(NC(=O)NC3CCCCC3)ccc2O1	118.2*	u	15.5	106.2*	35.8	1.9	-2.8
C[C@H]1CN([C@@H](C)CO)C(=O)c2cccc(NC(=O)NC3CCCCC3)c2O[C@@H]1CN(C)CC1CCCCC1	37.2	-13.5	2.3	x	x	x	x
O=C(c1cccnc1)N1CC2(C1)[C@H](c1ccccc1)[C@@H](CO)N2Cc1ccccc1	x	-19.4	-2.6	x	x	x	x
CCCNC(=O)N(C)C[C@H]1Oc2cc(C#CCC(C)C)ccc2S(=O)(=O)N([C@@H](C)CO)C[C@@H]1C	105.9*	-27.2	-8.8	100.1*	30.7	16.1	28.1*
C[C@H](CO)N1C[C@H](C)[C@@H](CN(C)C(=O)NC2CCCCC2)Oc2ccc(NS(=O)(=O)c3ccccc3)cc2CC1=O	-5.0	6.6	-3.8	x	x	x	x

High-throughput results deposited in PubChem by Broad Institute.
